# Screening data: PubChem, several laboratories
# This is a sample that favours compounds with a hit; in the whole collection about 22% have one here.
# CYP2C9 inh – blockers of cytochrome P450 2C9 activity – biochemical, luminescence, ADME assay, primary screen | P11712 | CYP2C9 Supersomes, luciferin-H conversion | inhibition, % at 5 µM | hit rate 20% among 96,000 | AID 777, 2007;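 active means blocking of liver enzyme CYP2C9 beyond about 50% at 5 µM, limit read from the data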
# Target sequence (P11712 whole entry, looked up): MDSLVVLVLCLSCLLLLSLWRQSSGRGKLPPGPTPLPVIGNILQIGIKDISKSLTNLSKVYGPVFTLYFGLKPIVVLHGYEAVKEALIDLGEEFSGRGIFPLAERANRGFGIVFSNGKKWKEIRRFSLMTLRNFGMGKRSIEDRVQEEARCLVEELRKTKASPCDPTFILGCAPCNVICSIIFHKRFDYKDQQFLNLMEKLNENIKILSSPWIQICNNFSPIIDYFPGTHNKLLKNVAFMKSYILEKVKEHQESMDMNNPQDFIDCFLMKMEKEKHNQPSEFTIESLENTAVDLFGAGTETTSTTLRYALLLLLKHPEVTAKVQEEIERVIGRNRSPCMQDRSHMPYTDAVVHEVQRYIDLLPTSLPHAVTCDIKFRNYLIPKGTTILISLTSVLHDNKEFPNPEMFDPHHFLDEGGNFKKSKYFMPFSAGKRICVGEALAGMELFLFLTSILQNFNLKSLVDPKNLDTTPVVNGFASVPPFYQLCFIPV
# Measles CPE – compounds protecting cells from measles virus cytopathic effect, primary screen, measles RdRp inhibitor project, single point, MLSMR library, absorbance; protection (pct of control), % at 4 µM; hit rate 1.5% among 140,000; Measles virus-infected cells, CPE protection; in the data active means protection mostly above about 24%, no sharp cut-off; inactive means mostly below about 26%
# CYP2C9 activ – human CYP2C9 activators, primary screen, biochemical, luminescence | activation factor at 5 µM | AID 1024, 2008 | Cytochrome P450 2C9 (Homo sapiens), P11712 | hit rate 1.4% among 96,000 | recombinant CYP2C9, luciferin-H conversion; stronger effect = higher value; factor 1 = untreated enzyme, 0 = blocked;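 active means activation factor of 2 or more for CYP2C9 at a 5 µM dose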;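 further: 0 = sulfaphenazole-blocked wells and 1 = vehicle-only wells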
# CYP2C19 inh – blockers of cytochrome P450 2C19 activity – biochemical, luminescence, ADME assay, primary screen; inhibition, % at 5 µM; P33261; AID 778, 2007; hit rate 21% among 96,000; CYP2C19 Supersomes, luciferin-H EGE luminescence, 30 min;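 active means CYP2C19 inhibition above a set limit at 5 µM in the primary screen, cut at about 50% in these data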;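 further: plate controls were negative control wells for no effect and 2.5 mM tranylcypromine positive control for full effect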
# CYP2C19 activ – human CYP2C19 activators, primary screen, biochemical, luminescence. Cytochrome P450 2C19 (Homo sapiens), P33261. recombinant CYP2C19, luciferin-H EGE luminescence; stronger effect = higher value; 0 = fully inhibited enzyme, 1 = untreated enzyme. activation factor at 5 µM. 96,000 tested, under 10 active;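 active means activation factor of at least 2 at 5 µM in the primary screen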;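 further: 0 = wells with 2.5 mM tranylcypromine and 1 = vehicle-only wells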
# Active calls of the source: *; . = no result shown.
SMILES,CYP2C9 inh,Measles CPE,CYP2C9 activ,CYP2C19 inh,CYP2C19 activ
CNC(=O)c1[nH]cnc1C(=O)Nc1cccc(OC)c1,32.3,6.5,0.7,66.6*,0.3
CCOC(=O)c1c(C2CCN(C(=O)OCC)CC2)nc2ccccn12,72.4*,7.5,0.3,34.4,0.7
Cc1ccc(-c2cc(C#N)c(=O)n(Cc3c(Cl)cccc3Cl)c2)cc1,-8.7,9.1,1.1,-18.2,1.2
CCOc1ccc(CCNC(=O)C2CCN(c3nn4c(=O)cc(C)nc4s3)CC2)cc1OCC,57.0*,9.5,0.4,54.2*,0.5
COc1ccc(CCNC(=O)c2c(-c3ccccc3)noc2C)cc1OC,85.6*,20.2,0.1,89.7*,0.1
COc1ccc(Cl)cc1S(=O)(=O)n1ccnc1C(C)C,20.6,5.7,0.8,73.7*,0.3
CCc1ccccc1SCc1noc(C(=O)NCC2CCCO2)c1C(=O)O (centres undefined),0.7,14.3,1,21.6,0.8
Cc1cccc(C)c1N1C(=O)c2ccccc2C1=O,15.0,9.5,0.8,54.3*,0.5
CSc1cccc(NC(=O)CN(c2cc(C)ccc2C)S(C)(=O)=O)c1,55.7*,15.0,0.4,84.8*,0.2
CCNc1c2c3c(cccc3n(C)c1=O)C(=O)c1ccccc1-2,53.2*,7.3,0.5,18.5,0.8
O=C(O)c1ccc(NC(=O)C2(c3ccccc3)CCOCC2)cc1,-15.5,2.5,1.2,-13.9,1.1
Cc1ccnc(NC(=O)CCCOc2cc(=O)n(C)c3ccccc23)c1,-32.6,6.7,1.3,0.9,1
CC1(C)CC(=O)C2(CC3=C(CC(C)(C)CC3=O)O2)C(=O)C1,-4.6,6.4,1,-3.1,1
O=C(O)CCC(=O)NNC(=O)CCCOc1ccc(Cl)cc1Cl,-24.6,4.8,1.2,-20.6,1.2
CC1(C)Cc2c(c(N3CCOCC3)nc3sc(-c4ccc(C(=O)O)o4)c(N)c23)CO1,.,3.5,.,.,.
N#CC(c1ccccc1)c1ccc(C(=O)c2ccc(F)cc2)cc1 (centres undefined),99.2*,8.2,0,91.0*,0.1
CCOC(=O)C1=C(Cc2ccc(OC)cc2)C(=O)c2ccccc2C1=O,54.6*,13.0,0.5,56.5*,0.4
CCOC(=O)c1c(C)nc2sc3c(=O)n(-c4ccc(C(C)=O)cc4)nnc3c2c1-c1ccc(Cl)cc1,6.3,6.8,0.9,-0.3,1
CCOc1ccccc1OCC(=O)NCc1ccco1,-6.8,3.4,1.1,65.3*,0.3
O=C(COC(=O)c1ccc(Br)cc1)NCc1ccccc1,.,8.6,.,.,.
O=CN1CCN(C(=O)c2ccc([N+](=O)[O-])cc2)CC1,.,2.2,.,.,.
NC(=O)NCc1ccc(Cl)cc1,-4.9,22.6,1,-12.7,1.1
CC(C)NC(=O)COC(=O)CNC(=O)c1cc(Cl)cc([N+](=O)[O-])c1,.,13.0,.,.,.
Cc1noc2ncc(C(=O)c3cc(F)ccc3O)cc12,50.2*,3.2,0.5,96.4*,0
COc1cccc(NS(=O)(=O)c2ccc3[nH]cc(C(=O)NC4CC4)c(=O)c3c2)c1,52.0*,4.3,0.5,13.0,0.9
SMILES,CYP2C9 inh,Measles CPE,CYP2C9 activ,CYP2C19 inh,CYP2C19 activ
CCOc1ccc(C(=O)NCCc2ccccc2)cc1,42.0,2.4,0.6,43.0,0.6
CCN(CC)C(=O)CCCOc1ccc(Cl)cc1Cl,21.2,11.8,0.8,97.0*,0
O=C(Nc1ccccc1-c1nnc(SCc2ccccc2)o1)c1ccccc1,79.1*,3.2,0.2,16.4,0.8
Cc1c(Cl)ccc2c1NC(=O)[C@]21N[C@@H](Cc2ccccc2)[C@H]2C(=O)N(c3ccc(F)cc3)C(=O)[C@H]21,36.3,8.5,0.6,19.0,0.8
Cc1nc(-c2ccccc2)sc1C(=O)CSc1ccc(Cl)cc1,76.9*,13.8,0.2,4.2,1
COc1ccc(OC)c(-c2cc(C(=O)N3CCN(c4ncccn4)CC3)c3ccccc3n2)c1,89.4*,4.7,0.1,65.0*,0.3
O=C(CSc1nnc(-c2cc3ccccc3cc2O)n1Cc1ccco1)N1CCc2ccccc2C1,80.6*,4.0,0.2,57.2*,0.4
COc1ccc(OC)c(C2C=C(c3ccc(C)c(C)c3)Nc3nnnn32)c1 (centres undefined),95.6*,6.6,0,96.7*,0
Cc1cc(S(=O)(=O)N2CCN(c3ccccc3C)CC2)ccc1F,95.2*,5.3,0,97.3*,0
Cc1ccc(S(=O)(=O)N(CCCO)Cc2cc3c(C)ccc(C)c3[nH]c2=O)cc1,56.2*,15.6,0.4,8.9,0.9
COC(=O)CN(c1ccc(C)c(Cl)c1)S(C)(=O)=O,-8.9,25.2,1.1,54.5*,0.5
COc1ccc(CCCc2nnc(SCC(=O)Nc3nccs3)n2C)cc1C,-31.2,6.5,1.3,59.1*,0.4
O=S(=O)(NNc1ccc(Cl)nn1)c1ccc(F)cc1,.,23.5,.,.,.
Cc1ccccc1OCC(O)Cn1c(Br)nc2c1c(=O)n(C)c(=O)n2C (centres undefined),.,9.8,.,.,.
Cc1c(NS(=O)(=O)N2CCCC2)c(=O)n(-c2ccccc2)n1C,3.8,.,1,23.1,0.8
COC(=O)c1ccc2c(=O)n(Cc3ccco3)c(SCC(=O)Nc3ccccc3Cl)nc2c1,87.5*,1.7,0.1,34.9,0.7
CCOc1ccc(S(=O)(=O)n2nnc3ccccc32)cc1C(C)C,7.6,13.7,0.9,0.7,1
CCOC(=O)c1oc2ccc(S(=O)(=O)n3nc(-c4ccccc4)cc3N)cc2c1C,97.7*,23.9,0,31.0,0.7
Cc1onc(-c2ccccc2Cl)c1-c1nc(-c2ccccn2)no1,97.2*,4.7,0,32.0,0.7
CCCCn1c(-c2ccco2)nc2ccccc2c1=O,23.5,7.9,0.8,29.2,0.7
CCOC(=O)c1cnc2ccc(C(=O)OC)cc2c1NCc1ccco1,22.0,1.7,0.8,9.5,0.9
c1ccc(C(c2ccccc2)N2CCN(Cc3nnnn3C3CCCC3)CC2)cc1,97.7*,37.4,0,96.5*,0
COc1ccccc1NC(=O)c1ccc(S(=O)(=O)N2CCOCC2)cc1,-248.9,7.3,3.5*,14.4,0.9
